ELG1 genotox – induces genotoxicity in HEK293T cells with luciferase-tagged ELG1. HEK293T ELG1-luciferase reporter, luminescence, 16 h. Potency, µM (top dose mostly 46 µM), for inactives: top-dose activity change, positive = activation, most hits filed as activators. hit rate 1.3% among 330,000. AID 504466; further: % of control where 0% means no effect; nearly all actives have a fitted effect of over 60% in size
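Step 1: seed 2,000 HEK293T ELG1-luciferase cells per well. Step 2: add compound or DMSO, incubate 16 hr at 37 °C. Step 3: ONE-Glo, 30 min at room temperature, read luminescence.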
Rab9 promoter act – activates the Rab9 promoter. Huh7 Rab9 promoter-luciferase reporter, luminescence, 24 h. Potency, µM (series often up to 9.22 µM), inactives show at the top dose activation, negative = inhibition, most hits filed as activators. hit rate 2.8% among 320,000. AID 485297; further: % of control where 0% means no effect; nearly all actives have a fitted effect of over 60% in size
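Rab9 promoter-driven luciferase in stably transfected Huh7 cells; 1500 cells/well rested 2 h, exposed to compound in DMSO for 24 h at 37 °C, 5% CO2. Luminescence read 10 min after adding luciferase reagent at ambient temperature.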
NPC1 promoter act – NPC1 promoter activation; Huh7 NPC1 promoter luciferase reporter, 24 h; hit rate 2.4% among 320,000; Potency, µM (titrated, usually from 9.22 µM), without a hit: at the highest dose activation, usual class: activators; further: % of control where 0% means no effect; nearly all actives have a fitted effect of over 60% in size
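Huh7 reporter cells (NPC1 promoter driving luciferase) are dosed with compound for 24 h at 37 °C, 5% CO2; luciferase detection reagent is then added and luminescence measured after 10 min at ambient temperature.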
ELG1 repair inh – inhibitors of ELG1-dependent DNA repair in HEK293T cells | AID 504467 | hit rate 2.3% among 330,000 | HEK293T ELG1-luciferase reporter, luminescence, 16 h; DNA damage induced by 5-fluorouridine | Potency, µM (series often up to 46.1 µM), inactives show top-dose activity change, negative = inhibition, most hits filed as inhibitors; further: on the % scale 0 is the no-effect control and ±100 the full control effect; nearly all actives have a fitted effect of over 55% in size
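Cells (2,000 per well) received 5-fluorouridine plus test compound or DMSO and were incubated 16 hr at 37 °C, 5% CO2. Luciferase activity was read by luminescence 30 min after ONE-Glo addition; signal suppression marked inhibition of damage-induced ELG1 function.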
SMN2 splice up – increases expression of the SMN2 splice variant. HEK293 SMN2-luciferase splicing reporter, luminescence, 30-36 h. hit rate 2.8% among 210,000. Potency, µM (highest dose often 46.1 µM), without a hit: top-dose activity change, positive = activation, most hits filed as activators. AID 1458; further: % of control where 0% means no effect; nearly all actives have a fitted effect of over 55% in size
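HEK293 cells carry an SMN2 […]–luciferase reporter in which exon 7 inclusion puts luciferase in frame. Cells were plated 10-12 h before compound addition, then incubated 30-36 h at 37C. ONE-Glo luminescence was read; sodium butyrate at 4.5 mM final served as control.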
FLuc modulator – counter-screen for miR-21 project: firefly luciferase inhibitors or activators; P08659; purified FLuc, Km substrates, luminescence inhibition; Potency, µM (titrated, usually from 57.5 µM), for the others: at the top dose activity change, negative = inhibition, actives largely listed as inhibitors; hit rate 6.9% among 360,000;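 further: plate controls were vehicle for no effect and reference inhibitor for full effect; nearly all actives have a fitted effect of over 55% in size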
Target sequence (P08659 whole entry, looked up): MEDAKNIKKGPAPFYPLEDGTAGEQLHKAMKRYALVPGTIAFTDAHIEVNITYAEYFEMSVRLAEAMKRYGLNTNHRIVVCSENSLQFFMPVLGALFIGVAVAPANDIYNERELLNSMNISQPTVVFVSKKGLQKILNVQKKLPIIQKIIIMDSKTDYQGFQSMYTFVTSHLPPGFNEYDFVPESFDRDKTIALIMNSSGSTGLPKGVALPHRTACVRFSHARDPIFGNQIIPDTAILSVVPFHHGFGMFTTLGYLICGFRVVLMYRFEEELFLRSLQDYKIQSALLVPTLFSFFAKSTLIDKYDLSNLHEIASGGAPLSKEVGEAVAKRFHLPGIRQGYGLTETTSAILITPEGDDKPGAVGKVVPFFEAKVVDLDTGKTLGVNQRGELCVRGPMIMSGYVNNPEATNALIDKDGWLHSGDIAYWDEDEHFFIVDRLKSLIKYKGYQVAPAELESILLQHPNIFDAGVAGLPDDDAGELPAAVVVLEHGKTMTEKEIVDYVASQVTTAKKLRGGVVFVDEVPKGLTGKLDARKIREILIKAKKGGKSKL
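Biochemical qHTS of compounds, final roughly 60 µM downward over six points, against 10 nM purified firefly luciferase using Km concentrations of substrates (10 uM D-luciferin, 10 uM ATP) in Tris acetate pH 7.5 buffer; luminescence output.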
* marks the source's active call; other numbers are inactive results. This is a sample that favours compounds with a hit; in the whole collection about 9.2% have one here. The call rests on the fitted dose curve; in most records, active means well fitted curve in the direction sought with a large enough effect; inconclusive means small, poorly fitted or top-dose-only effect, or another doubt; inactive means no such curve, though single readings can be large; an effect the other way counts as inactive or inconclusive. Potency means the concentration at half of the fitted maximal effect.

Screening CC(C)c1ccccc1NC(=O)c1ccc2ncsc2c1 returned ELG1 genotox 13%, Rab9 promoter act -2%, NPC1 promoter act 2%, ELG1 repair inh inconclusive and FLuc modulator inconclusive.
Screening Oc1ccc(C2=NNC(c3ccc(O)cc3)=NN2)cc1 returned ELG1 genotox 3%, Rab9 promoter act 2%, NPC1 promoter act 7%, ELG1 repair inh 1% and FLuc modulator -2%.
Cc1ccc(C2c3[nH]c4ccccc4c3CCN2C(=O)Nc2ccc(C)c(C)c2)cc1 (stereo not given) was read as FLuc modulator -1%.
N/C(=N/OC(=O)c1ccccc1F)c1nonc1N was read as ELG1 genotox 13%, Rab9 promoter act -2%, NPC1 promoter act 13%, ELG1 repair inh inconclusive, SMN2 splice up 11% and FLuc modulator 4.8µM*.
Screening COc1ccc(-c2cc3ccc(OC)cc3cn2)cc1 returned ELG1 genotox inconclusive, Rab9 promoter act 0.32µM*, NPC1 promoter act 0.28µM*, ELG1 repair inh inconclusive and FLuc modulator 0.19µM*.
`Cc1nc(Nc2ccc3c(c2)OCCO3)c2oc3ccccc3c2n1` gave ELG1 genotox -3%, Rab9 promoter act 3%, NPC1 promoter act 14%, ELG1 repair inh -4%, SMN2 splice up -40% and FLuc modulator inconclusive.
CCn1c(SCC(=O)Nc2ccc(OC)cc2)nc2nc3c(cc2c1=O)COC(C)(C)C3 was read as ELG1 genotox -7%, Rab9 promoter act -2%, NPC1 promoter act -5%, ELG1 repair inh 21µM* and FLuc modulator 3%.
Screening Cc1c(C(=O)Nc2ccc(N3CCOCC3)cc2)oc2ccccc12 returned ELG1 genotox 8%, Rab9 promoter act 4.5µM*, NPC1 promoter act 4µM*, ELG1 repair inh inconclusive, SMN2 splice up 29% and FLuc modulator 1.9µM*.
COc1ccc(S(=O)(=O)NCCc2sc(-c3cccnc3)nc2C)cc1 was read as FLuc modulator -6%.
For CCOC(=O)c1cc2ccc3ccccc3c2s1 the results were ELG1 genotox inconclusive, Rab9 promoter act inconclusive, NPC1 promoter act inconclusive, ELG1 repair inh inconclusive, SMN2 splice up inconclusive and FLuc modulator 5.4µM*.
`COc1ccccc1N1CCN(C2CCCN(C(=O)c3ccoc3C)C2)CC1` (stereo not given) gave ELG1 genotox -4%, Rab9 promoter act 9%, NPC1 promoter act -1%, ELG1 repair inh -12% and FLuc modulator 1%.
Screening CCCn1nnc(NC(=O)c2ccc(Br)cc2)n1 returned ELG1 genotox 9.2µM*, Rab9 promoter act 4µM*, NPC1 promoter act inconclusive, ELG1 repair inh inconclusive, SMN2 splice up 14µM* and FLuc modulator inconclusive.
`N/C(=N\OC(=O)c1ccc(Br)o1)c1cccnc1` gave ELG1 genotox 22%, Rab9 promoter act inconclusive, NPC1 promoter act 27%, ELG1 repair inh inconclusive and FLuc modulator inconclusive.
`O=C(Nc1ccc2c(c1)OCO2)N1CCN(c2ccc(F)cc2)CC1` gave ELG1 genotox 13%, Rab9 promoter act inconclusive, NPC1 promoter act inconclusive, ELG1 repair inh inconclusive, SMN2 splice up 22% and FLuc modulator 24µM*.
For Cc1ccc2c(c1)N(C(=O)N1CCC(C(=O)NCc3ccccc3C)CC1)CC(C)O2 (stereo not given) the results were FLuc modulator 7%.
For CCn1nc(NS(=O)(=O)c2cccc3nonc23)c2cc3ccc(C)cc3nc21 the results were ELG1 genotox 4%, Rab9 promoter act 3%, NPC1 promoter act 1%, ELG1 repair inh 23% and FLuc modulator 30µM*.
Screening Cc1ccc(C(=O)Nc2ccc(C(=O)/C=C/c3cccs3)cc2)cc1 returned ELG1 genotox -3%, Rab9 promoter act inconclusive, NPC1 promoter act inconclusive, ELG1 repair inh inconclusive, SMN2 splice up -8% and FLuc modulator 12µM*.
COc1ccccc1N1CCN(C(=O)c2ccc(CSc3ccccc3)cc2)CC1 was read as ELG1 genotox -6%, Rab9 promoter act 1%, NPC1 promoter act 3%, ELG1 repair inh 23µM*, SMN2 splice up -8% and FLuc modulator 3%.
Screening CCc1nc2ccccc2c(C(=O)OCc2nnc(-c3ccccc3)o2)c1C returned ELG1 genotox -5%, Rab9 promoter act -5%, NPC1 promoter act -6%, ELG1 repair inh 21µM*, SMN2 splice up -9% and FLuc modulator 3%.
O=S(=O)(NCc1nc2cccnc2n1Cc1ccccc1Cl)c1ccc(F)c(Cl)c1 was read as FLuc modulator -10%.
`Cc1ccc(C(C(=O)NCc2ccc(F)cc2)N(Cc2ccco2)C(=O)c2snc(C(N)=O)c2N)o1` (stereo not given) gave ELG1 genotox -7%, Rab9 promoter act -1%, NPC1 promoter act 0%, ELG1 repair inh 21µM* and FLuc modulator 0%.
For c1ccc(Nc2nc(NCC3CCCO3)c3ccccc3n2)cc1 (stereo not given) the results were ELG1 genotox -10%, Rab9 promoter act -4%, NPC1 promoter act -9%, ELG1 repair inh inconclusive, SMN2 splice up -61% and FLuc modulator inconclusive.
Screening Cc1ccccc1OCc1nnc(SCC(=O)Nc2ccc3nc(SCC(=O)NC(C)(C)C)sc3c2)n1C returned ELG1 genotox -5%, Rab9 promoter act 4%, NPC1 promoter act 3%, ELG1 repair inh inconclusive, SMN2 splice up -31% and FLuc modulator 2%.
Cc1ccc(N2C(=O)CCSC23C(=O)N(Cc2ccc(F)cc2)c2ccccc23)cc1 (stereo not given) was read as FLuc modulator -18%.
CCOC(=O)C(=Cc1ccc(-c2ccsc2C(=O)OC)o1)C(=O)OCC was read as ELG1 genotox -11%, Rab9 promoter act 3%, NPC1 promoter act -3%, ELG1 repair inh inconclusive, SMN2 splice up -11% and FLuc modulator 19µM*.
`CCOC(=O)C1CCCN(C(=O)c2cccc(NC(=O)c3nsc4ccccc34)c2)C1` (stereo not given) gave FLuc modulator 9.5µM*.
`Cc1cc(C(=O)N/N=C/c2ccccc2)c(C)o1` gave ELG1 genotox inconclusive, Rab9 promoter act 3.2µM*, NPC1 promoter act inconclusive, ELG1 repair inh inconclusive and FLuc modulator 11µM*.
For O=C(Nc1cccc([N+](=O)[O-])c1)c1ccccc1 the results were ELG1 genotox 2%, Rab9 promoter act 14%, NPC1 promoter act 3%, ELG1 repair inh -14% and FLuc modulator inconclusive.
